Screening data as filed in PubChem BioAssay.
L3MBTL1 inh: blocks human L3MBTL1 | AlphaScreen L3MBTL1–H3K9me1 peptide binding | Potency, µM (top dose mostly 57.1 µM), inactives show at the top dose activity, negative = inhibition, actives largely listed as inhibitors | AID 485360 | 0.66% of 230,000 active; also: % is scaled to controls: 0 for no effect and ±100 for the full control effect; nearly all actives have a fitted effect of over 60% in size
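Displacement of a biotinylated histone H3(1-15) peptide monomethylated at Lys9 (75 nM) from L3MBTL1 (50 nM) was measured by AlphaScreen after a 30 min room-temperature compound incubation; cefsulodin titration served as intraplate control.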
BAZ2B block: BAZ2B (human) inhibition; Q9UIF8; AlphaScreen BAZ2B-H3K14Ac peptide displacement; Potency, µM (top dose mostly 114 µM), without a hit: at the highest dose activity change, negative = inhibition, usual class: inhibitors; 4.4% of 360,000 active; AID 504333; also: % is scaled to controls: 0 for no effect and ±100 for the full control effect; nearly all actives have a fitted effect of over 60% in size
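In this displacement format the biotinylated H3(5-23) peptide acetylated at Lys14 serves as ligand at 50 nM, with BAZ2B at 50 nM in PBS pH 7.4 containing 0.01% Tween-20. Donor and acceptor beads are 10 ug/mL final.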
HP1b chromo inh: inhibitors of HP1-beta chromodomain binding to methylated histone tails. 0.56% of 390,000 active. AID 540317. AlphaScreen HP1-beta / biotin-H3K9me3 peptide binding. Potency, µM (top dose mostly 114 µM), inactives show top-dose activity change, negative = inhibition, usual class: inhibitors. P83916; also: nearly all actives have a fitted effect of over 70% in size
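Compound inhibition of the preformed complex between 50 nM HP1-beta and 50 nM biotinylated H3K9me3 peptide was read by AlphaScreen. Buffer was PBS pH 7.4 with 0.01% Tween-20. Incubations ran 30 min at room temperature, with 10 ug/mL donor/acceptor beads.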
G9a block: G9a (human) methyltransferase inhibition. Q96KQ7. G9a H3K9 monomethylation, AlphaScreen, 2 h. Potency, µM (highest dose often 102 µM), inactives show top-dose activity, negative = inhibition, usual class: inhibitors. 8.8% of 350,000 active. AID 504332; also: % is scaled to controls: 0 for no effect and ±100 for the full control effect; nearly all actives have a fitted effect of over 75% in size
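G9a (20 nM) preincubated 15 min RT with compounds, then 500 nM biotinylated H3K9 peptide and 20 uM SAM added; 2 h RT reaction. Monomethyl-H3K9 product detected by AlphaScreen with anti-H3K9me1 antibody, streptavidin donor and anti-rabbit IgG acceptor beads.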
JMJD2A Tudor inh: blocks the human JMJD2A Tudor domain. O75164. AlphaScreen JMJD2A-Tudor / H3K4me3 peptide binding. Potency, µM (top dose mostly 114 µM), for inactives: at the top dose activity change, negative = inhibition, usual class: inhibitors. 4.4% of 390,000 active; also: % is scaled to controls: 0 for no effect and ±100 for the full control effect; nearly all actives have a fitted effect of over 50% in size
* marks the source's active call; other numbers are inactive results; ? = inconclusive; . = no result shown; ! = repeats disagree; [ ] = dose if it differs, or a comment. Sampled rows, rich in hits. Any-hit rate of the full collection: about 11%. Calls follow the shape of the dose curve; as a rule, active = well fitted inhibition curve with a large enough effect; inconclusive = small, poorly fitted or top-dose-only effect; inactive = no such curve, though single readings can be large or run the other way. Potency is read from the fitted curve at half-maximal effect.

SMILES | L3MBTL1 inh | BAZ2B block | HP1b chromo inh | G9a block | JMJD2A Tudor inh
COc1cccc(C=NNc2nnc(NN=Cc3cccc(OC)c3OC)c3ccccc23)c1OC | . | . | ? | . | 35.5µM*
O=C(COC(=O)c1c2c(nc3ccccc13)/C(=C/c1ccco1)CC2)NC1CCCC1 | 4.47µM* | 10µM* | ? | 3.55µM* | ?
CC1(NC(=O)c2cccc(S(=O)(=O)N3CCN(c4ccc(F)cc4)CC3)c2)CCS(=O)(=O)C1 (stereo unspecified) | -8.0% | 6.6% | 10.0% | 10.4%[12.7 µM] | -10.3%
O=C(CN1CCOCCOCCOCC1)Nc1ccccc1 | . | 2.0% | 33.2% | ? | -8.4%
CCn1c(=O)n(CC2CCC(C(=O)NC(C)C)CC2)c(=O)c2sccc21 (stereo unspecified) | . | -10.5% | 39.2% | 4.5%[59 µM] | -6.7%
COc1ccc(-c2noc(-c3ccc(N4CCN(c5ccccc5OC)CC4)c([N+](=O)[O-])c3)n2)cc1 | . | -0.3% | 7.0% | -7.7%[59 µM] | -16.6%
Cc1ccc(-c2n[nH]c(=S)n2/N=C/c2ccc(C(=O)O)cc2)cc1 | . | -15.8% | 34.4% | 3.16µM* | 3.16µM*
Cc1cc(C)c[n+](-c2[nH]c(=O)sc2/C=N/N=C(\[O-])c2cccnc2)c1 | . | ? | 31.1% | ? | -7.2%
COc1ccc(CNc2nc(-c3ccc(OC)cc3)cc(C(F)(F)F)n2)cc1 | . | 102.0% | 122.3% | 79.7%[59 µM] | 57.0%
Fc1ccc(C(c2ccc(F)cc2)N2CCN(C/C=C/c3ccccc3)CC2)cc1 | -17.4% | ? | 9.9% | 21.2µM*! | ?
NC(=O)c1ccc(NC(=O)C2CCN(S(=O)(=O)Cc3ccccc3)CC2)cc1 | . | 0.0% | 19.8% | ? | -3.6%
O=C(CN1CCN(Cc2ccccc2)CC1)c1ccccc1 | . | -34.3% | 34.4% | 79.4µM* | -15.8%
O=C(CN1CCN(Cc2ccccc2)CC1)NCc1ccc(Cl)cc1 | 0.6% | -14.6% | 12.3% | 29.1% | -12.4%
O=C(NCc1cccc(Br)c1)c1cnn(-c2ccc(F)cc2)c1-n1cccc1 | . | -4.5% | 48.4% | -0.3%[59 µM] | 6.9%
Cc1nn(-c2cccc(C(F)(F)F)c2)c(Cl)c1/C=N/Nc1cccc(C(=O)O)c1 | -9.1% | ? | -23.5% | ? | ?
COc1ccc(Cn2c(C(=O)O)c(CNCc3ccc(C)o3)c3ccc(OC)cc32)cc1 | . | ? | -24.1% | -15.0%[59 µM] | ?
Cc1cc(C(=O)OCC(=O)NC2CCCCC2C)c2ccccc2n1 (stereo unspecified) | 8.9% | . | 41.2% | . | -3.6%
Cc1ccc(Nc2nc(-c3c(C)nc4ncccn34)cs2)cc1 | -13.5% | ? | -37.3% | 39.8µM* | ?
CCCCCCOC(=O)C1(O)CC2OC1(C)n1c3ccccc3c3c4c(c5c6ccccc6n2c5c31)C(=O)NC4 (stereo unspecified) | . | . | . | 26.0%[2.33 µM] | .
NNc1nc2ccc(F)cc2s1 | -9.6% | 44.7µM* | -37.9% | ? | ?
COc1cc(C(CCN2CCCC2)c2c(OC)cc(OC)c3c2OC(=O)CC3c2ccc(N(C)C)cc2)cc(OC)c1OC (stereo unspecified) | . | . | ? | . | 28.2µM*
O=C(NC(=S)Nc1ccccc1O)c1cccnc1 | -4.1%[2.29 µM] | -35.8% | 14.1% | 17.6%[0.501 µM] | -20.8%
Oc1cccc(Nc2ncnc3c2oc2ccccc23)c1 | . | ? | 21.6% | 50.1µM* | -27.4%
Cc1csc(N/N=C/c2ccc([N+](=O)[O-])cc2)n1 | -8.5% | -9.2% | 29.5% | -1.9%[59 µM] | -26.7%
Cc1ccc(-c2ccc(CCC(=O)O)n2-c2cccc(O)c2)cc1 | . | ? | -4.1% | 14.1µM* | ?
SMILES | L3MBTL1 inh | BAZ2B block | HP1b chromo inh | G9a block | JMJD2A Tudor inh
COCCNc1cc(N2CCN(C3CCCCC3)CC2)c2noc3c2c1C(=O)c1ccccc1-3 | . | ? | ? | ? | 50.1µM*
COc1ccccc1CN1CCNC(=O)C1CC(=O)NCCCn1cccn1 (stereo unspecified) | -4.0% | -21.7% | 17.4% | -2.5% | 1.7%
Oc1c(Br)cc(/C=N/Nc2ccc(Cl)nn2)cc1Br | . | 50.1µM* | ? | 39.8µM* | ?
CC(C(=O)Nc1cc([N+](=O)[O-])ccc1Cl)N1CCN(c2ccc(O)cc2)CC1 (stereo unspecified) | ? | -34.3% | 70.8µM* | 7.94µM* | 25.1µM*
COc1ccc(CNC(=O)c2c3c(nc4ccccc24)C(=O)N(C2CCCCC2)C3)cc1 | . | -22.9% | 42.4% | 1.9%[59 µM] | -12.0%
NC(=O)/C(=C\c1cccnc1)NC(=O)c1ccccc1 | 1.7% | 1.3% | 17.6% | 33.6% | -6.9%
O=C(O)C(=O)/C(=C\c1ccsc1)c1ccc2ccccc2n1 | . | -6.3% | 4.7% | ? | 89.1µM*
Cc1cc(C)c(/C=N/NC(=O)c2nnn(-c3nonc3N)c2CN2CCC(C)CC2)c(C)c1 | . | -1.1% | 14.4% | ? | -4.1%
COc1ccc(NC(=S)NNC(=O)CNc2ccc(Cl)cc2)cc1 | 15.6% | ? | -9.9% | 10µM* | -32.6%
CCOc1ccccc1CNC(=O)c1cc2occc2n1C | ? | 44.7µM* | ? | 25.1µM* | -34.8%
CCN(C(=O)CSc1nc2cc(S(=O)(=O)N(CC)CC)ccc2o1)C1CCS(=O)(=O)C1 (stereo unspecified) | . | -20.7% | ? | . | -1.3%
Cc1cccc(C)c1N1CCN(C(=O)Nc2ccc3c(c2)OCCO3)CC1 | -11.7% | ? | 22.0% | -10.4% | 50.1µM*
O=C(Oc1ccccc1)n1c(=S)oc2ccccc21 | 5.4% | -4.4% | -11.7% | 3.55µM* | 20µM*
Cc1ccc(NC2CCCN(C(=O)c3cccs3)C2)cc1C (stereo unspecified) | . | -38.3% | -6.0% | 35.5µM* | -32.9%
CN(C(=O)c1nn(C)c2c1COc1ccccc1-2)c1cccc(C(F)(F)F)c1 | . | -18.4% | -10.8% | -37.3%[59 µM] | -18.5%
Cn1c(-c2cccc(Br)c2)cnc1NCc1ccccc1O | -15.5% | 50.1µM* | ? | . | 20µM*
N#C/C(=C\c1cccc(F)c1)c1nc(-c2cc3ccccc3oc2=O)cs1 | . | 5.2% | 43.0% | 6.2%[59 µM] | -9.2%
CCCn1c(C(C)Nc2nc(-c3ccc(Cl)c([N+](=O)[O-])c3)cs2)nc2cc(Cl)c(N3CCCCC3)cc21 (stereo unspecified) | -2.5% | -9.9%[57.1 µM] | 1.0% | . | ?
O=C(Nc1cccc(C(F)(F)F)c1)c1cc(Br)cc2c1OCC2 | 0.8% | -0.3% | 15.6% | -4.4% | -6.8%
CCNC(=S)/C(=C(/[O-])c1ccc([N+](=O)[O-])cc1)[n+]1ccccc1 | -1.9% | -11.6% | 3.6% | . | -29.0%
CCCCn1c(SCC(=O)N2CCN(c3ccccc3)CC2)nc2ccsc2c1=O | -18.5% | -31.0% | 29.4% | 39.8µM* | -34.8%
O=C(O)c1cccc(N/N=C/c2cccc3ccccc23)c1 | . | -22.3% | -4.5% | 35.5µM* | -26.0%
N#Cc1c(-c2ccco2)cc(C2CC2)nc1N | 5.4% | -2.3% | 29.9% | 14.1µM* | -0.7%
O=C(NCC1CCCO1)C1CCN(CC2CCCCC2)CC1 (stereo unspecified) | . | ? | -17.9% | ? | 35.5µM*
